These results are taken from PubChem BioAssay.

The subject of test [1] is Human papillomavirus type 1a protein E7 (residues 44-93). The test can be described thus: HPV1a E7 fragment binders on microarrays, primary screen, biochemical, small-molecule microarray, residues 44-93, 635 nm fluorescence (AID 1108).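 Further: E7 fragment applied at 1 µg/mL in TBST for 1 h at 4 C; score combines spot fluorescence with its signal to noise ratio.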 As to conditions: small-molecule microarray binding, fluorescence 635 nm; higher = more signal.
The nature of test [2]: modulators of HCV replicon luciferase signal, primary screen, HCV replication inhibitor project, Huh7 cells, luciferase reporter (AID 1109).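 Further: huh7 hepatoma cells harbouring a luciferase neomycin HCV replicon reporter; luciferase luminescence as measure of HCV replicon replication; test concentration not given here.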 As to conditions: 48 h, higher = more signal.
Test [3] concerns the target Left-right determination factor 2 (Homo sapiens) (UniProt O00292). The test is described as follows: LEFTY2 binders on small-molecule microarrays, primary screen, biochemical, small-molecule microarray, 635 nm fluorescence scan (AID 1110). To be noted: LEFTY2 binding, higher = more signal.
For test [4], the target named is Calmodulin-1 (Homo sapiens) (UniProt P0DP23). The test is described as follows: CALM1 binders on microarrays, EGTA buffer, profiling panel, biochemical, small-molecule microarray, Cy5-labelled CALM1 (AID 1111).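 Further: labelled calmodulin applied in Tris saline Tween buffer holding calcium plus EGTA and DTT.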 As to conditions: Cy5-CALM1 binding fluorescence, higher = more signal.
For test [5] the target is unchanged. The test can be described thus: calcium-bound CALM1 binders on microarrays, profiling panel, artefact control for SMM control-protein annotation, biochemical, small-molecule microarray, Cy5-labelled CALM1, plus calcium (AID 1112).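 Further: score merges spot fluorescence with signal to noise from triplicate slides.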 As to conditions: Cy5-CALM1 binding fluorescence, higher = more signal.
The nature of test [6]: small-molecule microarray binders of probe aWnt5a, primary screen, biochemical, biotinylated probe, 635/667 nm fluorescence (AID 1113).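 Further: score merges 667 nm fluorescence intensity with signal-to-noise per printed feature.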 As to conditions: higher = more signal.
Test [7] in a line: small-molecule microarray binders of probe aShh, primary screen, biochemical, biotinylated probe, 635/667 nm fluorescence (AID 1114).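 Further: probe is biotin-labelled aShh protein from a stem cell growth factor screen; measures binding of labelled protein to compounds printed on the slide; score merges feature fluorescence at 667 nm with signal-to-noise.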 As to conditions: higher = more signal.
A short description of test [8]: small-molecule microarray binders of probe aNog, primary screen, biochemical, biotinylated probe, 635/667 nm fluorescence (AID 1115).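 Further: probe is biotinylated aNog protein used at 0.15 µg/mL for 1 h at 4 C; z-score combines 667 nm fluorescence of each spot with its signal to noise.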 As to conditions: higher = more signal.
Test [9] concerns the target Torsin-1A-interacting protein 1 (Homo sapiens) (UniProt Q5JTV8). The test can be described thus: LAP1 binders from COS7 cell lysate, primary screen, small-molecule microarray, 635/667 nm fluorescence (AID 1116). As to conditions: COS7-hLAP1 lysate binding, 635 nm fluorescence, higher = more signal.
The target in test [10] is Alpha-bungarotoxin (Bungarus multicinctus) (UniProt P60615). The test can be described thus: alpha-bungarotoxin binders on microarray, profiling panel, artefact control for SMM control protein annotation, biochemical, small-molecule microarray, Alexa647 label, 635/667 nm fluorescence (AID 1117). To be noted: alpha-BTX-A647 binding fluorescence, higher = more signal.
Alpha-bungarotoxin (Bungarus multicinctus), sequence (P60615 whole entry, looked up): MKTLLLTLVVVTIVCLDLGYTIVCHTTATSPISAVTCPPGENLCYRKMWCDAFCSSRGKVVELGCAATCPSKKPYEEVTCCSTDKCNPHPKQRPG

Torsin-1A-interacting protein 1 (Homo sapiens), sequence (Q5JTV8 whole entry, looked up): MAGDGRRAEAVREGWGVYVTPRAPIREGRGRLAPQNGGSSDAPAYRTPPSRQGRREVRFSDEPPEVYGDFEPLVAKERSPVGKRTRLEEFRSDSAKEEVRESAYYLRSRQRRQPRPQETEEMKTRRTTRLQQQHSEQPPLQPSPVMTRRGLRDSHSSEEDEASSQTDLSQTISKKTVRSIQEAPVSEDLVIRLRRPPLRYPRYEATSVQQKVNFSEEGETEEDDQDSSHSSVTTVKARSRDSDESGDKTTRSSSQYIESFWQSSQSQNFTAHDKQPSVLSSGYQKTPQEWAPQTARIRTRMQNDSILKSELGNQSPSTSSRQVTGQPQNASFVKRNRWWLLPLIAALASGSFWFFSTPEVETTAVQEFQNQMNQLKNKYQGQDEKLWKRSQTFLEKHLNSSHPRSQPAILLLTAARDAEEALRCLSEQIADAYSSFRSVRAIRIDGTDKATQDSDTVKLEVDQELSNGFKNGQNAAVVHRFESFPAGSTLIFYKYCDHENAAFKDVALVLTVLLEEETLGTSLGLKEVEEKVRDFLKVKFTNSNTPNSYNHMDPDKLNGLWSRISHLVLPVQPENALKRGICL
Left-right determination factor 2 (Homo sapiens), sequence (O00292 whole entry, looked up): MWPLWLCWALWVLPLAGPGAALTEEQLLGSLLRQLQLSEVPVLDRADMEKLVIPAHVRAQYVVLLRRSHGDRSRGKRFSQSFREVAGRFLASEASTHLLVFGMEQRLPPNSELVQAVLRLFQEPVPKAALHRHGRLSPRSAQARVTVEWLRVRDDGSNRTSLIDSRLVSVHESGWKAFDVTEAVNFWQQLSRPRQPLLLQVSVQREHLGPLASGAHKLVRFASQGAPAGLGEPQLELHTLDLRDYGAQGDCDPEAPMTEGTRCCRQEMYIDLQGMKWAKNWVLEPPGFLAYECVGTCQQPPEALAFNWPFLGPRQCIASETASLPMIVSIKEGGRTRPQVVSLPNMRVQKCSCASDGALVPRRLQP

For `CCOC(=O)C1=CC[C@@H](c2ccccc2)N(S(=O)(=O)C[Si](C)(C)C)[C@H]1c1ccccc1`, the composite z-score in test [1] is 1.38; in test [3] it was 0.618; in [4] it was 1.36; in test [5], 0.391; in test [6], 0.105; in test [7] it was -0.2. Also, the composite z-score was determined as 0.509 in test [8], 1.02 in test [9] and 1.02 in test [10]. In addition, in [2], the z-score was -0.61.
For `C=CCC(OC(C)=O)[C@@H]1[C@@H](N(Cc2ccc(-c3cccc(C(F)(F)F)c3)o2)C(=O)c2cccc3ccccc23)c2cc(OCCCO)ccc2N1C(=O)c1ccc2ccccc2c1` (stereo not given in full), the composite z-score is -0.423 in test [1]; -0.382 in [3]; -0.34 in test [4]; 0.17 in test [5]; -0.108 in [6]; -0.0709 in test [7]. In addition, the composite z-score was 0.0649 in [8], 0.49 in test [9] and 0.108 in [10]. Further, in [2], the z-score turned out to be 0.0329.
For the molecule `CCOC(=O)C1=CC[C@@H](c2ccccc2Cl)N(S(=O)(=O)c2ccc(C)cc2)[C@H]1c1cccc(OC)c1`, the composite z-score in [1] was 0.414; in test [3] it was -0.0038; in [4], 0.107; in test [5] it was 0.369; in test [6], 0.0382; in test [7] it was 0.123. For the same molecule, the composite z-score in [8] was determined as 0.216; in test [9], 0.111; in test [10], 0.253. The z-score in test [2] was -0.587.
For the molecule `CCCC[C@@H]1C[C@H]1[C@@H](NC(=O)c1ccc(C(F)(F)F)cc1)c1ccc(C(=O)OC)cc1`, the composite z-score in [1] stood at 0.733; in [3] it was 0.497; in test [4], 0.995; in test [5] it was 0.271; in [6], 0.869; in test [7], 2.11. Moreover, the composite z-score is 0.238 in test [8], 1.27 in test [9] and 1.48 in test [10]. For the same molecule, the z-score in test [2] was -1.33.
For `C=C(COC)C(=O)CC[C@@H](OC(C)=O)c1ccc(OCCO)cc1`, the composite z-score in test [1] was -0.133; in test [3], -0.374; in [4] it was -0.473; in test [5], -0.621; in test [6], -0.154; in [7], 0.0373. Besides, the figures for the composite z-score in [8], in [9] and in test [10] were 0.197, 0.119 and 1.39, respectively. Further, the z-score in [2] was -1.23.
Regarding `COc1ccc(NN2C(C(O)c3cc(C(F)(F)F)cc(C(F)(F)F)c3)C=CC3C(=O)N(C4CCCCC4)C(=O)C32)cc1` (stereo not given), the composite z-score was 0.258 in test [1]; -0.0774 in test [3]; 1.66 in test [4]; 0.0635 in test [5]; 0.485 in [6]; 0.611 in test [7]. For the same molecule, the composite z-score in [8] was determined as 1.82; in test [9] it was 1.06; in test [10], 0.698. Also, the z-score in [2] is -1.79.
Take `COCCOC(=O)N1C(=O)[C@@]2(c3cc(C#CCC(C(=O)OC)C(=O)OC)ccc31)[C@H](C(=O)N1CCc3cc(OC)c(OC)cc3C1)[C@H]1C(=O)O[C@H](c3ccccc3)[C@H](c3ccccc3)N1[C@@H]2c1ccc(O)cc1`: the composite z-score in [1] is 1.4; in [3] it was 1.17; in test [4], 0.442; in test [5], -0.406; in test [6] it was 0.0718; in test [7] it was 0.0326. In addition, the results for the composite z-score in test [8], in [9] and in test [10] were -0.537, 0.965 and 0.906, respectively. For the same molecule, the z-score in [2] was -0.649.
As to `COC(=O)c1ccc([C@H](NC(=O)c2ccccc2)[C@]2(C)C[C@H]2C2CCCCC2)cc1`, the composite z-score was 1.3 in test [1]; -0.254 in test [3]; 1.73 in [4]; 1.47 in [5]; 0.0805 in test [6]; 0.315 in test [7]. The composite z-score in test [8] was 1.68; in test [9], 0.462; in [10], 1.09. Moreover, the z-score in [2] was -1.61.
For the molecule `CC(C)C(=C=CC[C@@H](O)c1ccccc1OCCO)C[C@@H](O)c1cc(Cl)cc(Cl)c1O`, the composite z-score in [1] is 1.48; in [3], 0.744; in [4], 0.341; in [5], -0.538; in test [6] it was -0.0735; in test [7] it was -0.153. The results for the composite z-score in test [8], in test [9] and in [10] were 0.432, -0.197 and 1.54, respectively. For the same molecule, the z-score in [2] was -3.27.
For the molecule `CC#CCO[Si](C#CCCCCCC)(C(C)C)C(C)C`, the composite z-score is -0.321 in test [1]; -3.37 in test [3]; -0.626 in test [4]; 1.01 in test [5]; -0.275 in test [6]; -0.304 in [7]. The composite z-score in test [8] is -0.417; in test [9], -0.438; in [10] it was 0.0016. The z-score in [2] is 0.158.
On to `COC(=O)c1c(CC[C@@H](CO)NC(=O)N[C@@H](Cc2ccccc2)Cn2cc(-c3cncn3C)nn2)oc(C(C)=O)c1C(=O)OC`, for which the composite z-score is 1.47 in test [1]; -0.338 in test [3]; 0.162 in test [4]; -0.329 in test [5]; -0.124 in [6]; -0.0866 in test [7]. Besides, the composite z-score in [8] was -0.394; in test [9] it was 1.62; in [10], 0.581. Moreover, the z-score in [2] is -0.594.
